Only a selection was taken, and hits are over-represented in it overall.
Dicer processing = inhibitors of human Dicer processing of pre-microRNA; Q9UPY3; cat-ELCCA pre-miR-21 Dicer processing, chemiluminescence; active compounds read high; z-score at 25 µM; 47,000 tested, 6% active; AID 1347074; in the data active means z-score above about 3, passing the limit was not always enough;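 further: higher signal means more uncleaved substrate so more Dicer inhibition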
Each line names hits and unclear results; the compound was inactive in the other large screens.

CCOC(=O)CSc1nc2cccnc2s1	none
O=[N+]([O-])c1csc(C2Nc3ccccc3N2)c1	none
CN1CCN(C(=O)CSc2nc(-c3ccccc3)cc(C(F)(F)F)n2)CC1	none
C=CCSc1nnc2c(n1)OC(c1ccc(N(C)C)cc1)N(C(C)=O)c1ccccc1-2 (stereo unspecified)	none
O=C1CC(c2cccc(Cl)c2)Cc2nc(N3CCN(Cc4ccc5c(c4)OCO5)CC3)ncc21 (stereo unspecified)	none
CSc1sc(C#N)c2c1/C(=N\O)CCC2	Dicer processing 4.4
COc1cc(NC(=O)c2ccccc2)c(C)cc1N	none
COc1ccc(C2C(C(=O)OCCOC(C)C)=C(C)NC3=C2C(=O)CC(C)(C)C3)cc1O (stereo unspecified)	none
Cc1ccc(CSc2nc3c(c(-c4cccs4)c2C#N)CCCC3)cc1	none
N#Cc1c(OCC(F)(F)F)ccc(S(=O)(=O)Oc2ccc([N+](=O)[O-])cc2)c1OCC(F)(F)F	none
N#Cc1nc(COc2cccc(Cl)c2)oc1N1CCCCC1	Dicer processing 3.9
CC1(C(=O)O)C2C=CC3(CN(c4ccccc4)C(=O)C31)O2 (stereo unspecified)	Dicer processing 5.3
CCOC(=O)c1c(C)oc2cc(Cl)c(O)c(CN(C)C)c12	none
CC(C)c1ccc(NC(=S)N=C(N)N)cc1	none
O=C(Nc1cc(-c2nc3cc(Cl)ccc3o2)ccc1Cl)c1ccco1	none
CSC1=N/C(=C\c2ccc([N+](=O)[O-])s2)C(=O)N1CCOc1ccc(Cl)cc1	none
CCOc1ccc(NC2OC(=O)c3c2ccc(OC)c3OC)cc1 (stereo unspecified)	none
O=C(O)COCC(=O)Nc1cnccn1	none
CCSC1=C(C#N)C(c2ccc(C)cc2)CC(=O)N1 (stereo unspecified)	none
CC(C)Sc1sc(C(=O)O)c(-c2ccc(Cl)cc2)c1C#N	Dicer processing 4.1
Cc1sc(NC2=NS(=O)(=O)c3ccccc32)nc1-c1ccc(Cl)cc1	Dicer processing 3.6
CCc1nn2c(N)c(C#N)cnc2c1-c1ccccc1	none
CNC(=S)NNC(=O)CN1C(=O)CSc2ccc(C(F)(F)F)cc21	none
O=C1CN(CC(=O)N2CCN(c3ccc(F)cc3)CC2)c2ccccc2O1	none
CC(C)(C)c1cc2nc(C(F)(F)F)cc(Sc3ccc(Cl)cc3)n2n1	none
CCOc1ccc(C2C3=C(CC(C)(C)CC3=O)Nc3nc(N)[nH]c(=O)c32)cc1 (stereo unspecified)	none
C/C=C/C(=O)N(CC)c1ccccc1C	Dicer processing 3.6
COc1cc(C2Oc3ccccc3C3CC(c4ccccc4O)=NN32)ccc1O (stereo unspecified)	Dicer processing 11.1
O=c1c(-c2ccc(O)cc2)coc2cc(O)cc(O)c12	none
CCOC(=O)C1=C(C)N(c2ccc(F)cc2)C(=O)C1CC(=O)Nc1ccc(F)cc1 (stereo unspecified)	none
COc1ccc(C2CC(=O)C3=C(C2)NC(C)=C(C(=O)OCC(C)C)C3c2ccc3c(c2)OCO3)cc1 (stereo unspecified)	none
CCOc1ccc(Cl)cc1S(=O)(=O)NCc1ccccn1	none
Cc1nn(CC(=O)O)cc1Br	none
CCCCCCCC(=O)Nc1nc2c(s1)CCc1cc(OC)ccc1-2	none
Cn1nc(C(F)(F)F)cc1OS(=O)(=O)c1ccc(Cl)cc1Cl	none
O=C(CSc1nnc(-c2ccccc2)o1)c1ccccc1	none
O=C1C2C3c4ccccc4C(C(=O)O)(c4ccccc43)C2C(=O)N1Cc1ccccc1 (stereo unspecified)	none
CCCCNC(=O)NNC(=O)c1cccn1-c1ccc(F)cc1	none
CCCc1cc(C(=O)Nc2ccc(N(CC)CC)cc2)nn1-c1ccccc1	Dicer processing 4.4
CC(=O)NC(Nc1ccccc1C)(C(F)(F)F)C(F)(F)F	none
CC1=C(C(=O)OCC2CCCO2)C(c2cccc(Br)c2)C2=C(CC(C)(C)CC2=O)N1 (stereo unspecified)	none
NNC(=S)Nc1ccccc1Cl	none
CCCCCSc1nnc2[nH]c(=O)cc(N)n12	Dicer processing 4.5
NC1=NC(c2ccc(O)c(O)c2)n2c(nc3ccccc32)N1 (stereo unspecified)	none
CCN(C(=S)Nc1ccc(OC)cc1)c1ccccc1	none
COc1ccc(C2Oc3ccccc3C3CC(c4cc(OC)ccc4O)=NN32)cc1 (stereo unspecified)	Dicer processing 9.84
Cn1c(=O)c2c(nc(OCc3ccc4c(c3)OCO4)n2Cc2ccc(Cl)cc2)n(C)c1=O	none
O=C(O)C1C2CC=CC2c2cc(Br)cc3c2N1CC1CC=CC31 (stereo unspecified)	none
NC(=O)c1cc([N+](=O)[O-])cc2c1-c1ccc([N+](=O)[O-])cc1/C2=N\O	none
CSC1=C(C#N)C(=O)NC(c2cccc3ccccc23)S1 (stereo unspecified)	none
Cc1nc(C)c(-c2csc(Nc3ccccc3)n2)s1	Dicer processing 5.1
Cc1ccnc(Nc2nc(-c3ccc(F)cc3)cs2)c1	none
COC(=O)c1ccc(Cn2cnc3ccccc32)cc1	none
O=C(CSc1nc2ccccc2nc1N1CCOCC1)N1CCN(c2cccc(Cl)c2)CC1	Dicer processing 3.5
CN1C(=O)C2(/C(=C(/O)c3ccc(F)cc3)C(=O)C(=O)N2CCN2CCOCC2)c2ccccc21 (stereo unspecified)	none

Screens deposited in PubChem by Center for Chemical Genomics, University of Michigan.
